PubChem BioAssay AID652015 (National Center for Advancing Translational Sciences (NCATS), 2013)
Inconclusive results are not listed. A call without a number means that no potency is given here. The source made the active and inactive calls. The call rests on the fitted dose curve; in most records, active means well fitted inhibition curve with a large enough effect; inconclusive means small, poorly fitted or top-dose-only effect; inactive means no such curve, though single readings can be large or run the other way.

These compounds were tested against Coelenterazine h 2-monooxygenase (Renilla reniformis) (UniProt P27652) (assay: qHTS Assay for Inhibitors of Sea Pansy Luciferase from the GSK Published Protein Kinase Inhibitor Set). Conditions: purified Renilla luciferase, luminescence; series mostly up to 57.5 µM.
Procedure, shortened: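 Purified R. reniformis luciferase (1 nM final) with 5 uM coelenterazine h in 50 mM Tris acetate pH 7.5, 100 uM NaCl, 0.01% Tween-20, 0.05% BSA. A titration, about 60 uM to 300 pM; luminescence read after about 2 min.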

Sequence of Coelenterazine h 2-monooxygenase (Renilla reniformis) (P27652 whole entry, looked up): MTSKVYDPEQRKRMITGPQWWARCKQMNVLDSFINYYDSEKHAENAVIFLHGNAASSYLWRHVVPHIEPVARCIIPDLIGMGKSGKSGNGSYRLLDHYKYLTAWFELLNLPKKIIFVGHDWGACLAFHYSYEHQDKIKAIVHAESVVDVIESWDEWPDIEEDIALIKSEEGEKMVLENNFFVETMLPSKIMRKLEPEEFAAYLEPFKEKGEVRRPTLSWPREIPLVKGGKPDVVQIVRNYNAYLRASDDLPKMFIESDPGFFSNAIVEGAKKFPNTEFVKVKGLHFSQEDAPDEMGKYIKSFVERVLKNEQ

| SMILES | Potency |
| --- | --- |
| CN1CCC(C(=O)Nc2n[nH]c3nnc(-c4ccccc4)cc23)CC1 | inactive |
| Cc1cccc(-c2[nH]ncc2-c2ccc3ncccc3n2)n1 | inactive |
| CS(=O)(=O)CCNCc1ccc(-c2ccc3ncnc(Nc4ccc(OCc5ccccc5)c(C(F)(F)F)c4)c3c2)o1 | inactive |
| CCCN(CCS(C)(=O)=O)Cc1ccc(-c2ccc3ncnc(Nc4ccc(OCc5cccc(F)c5)c(Cl)c4)c3c2)o1 | inactive |
| COc1cccc(-n2ncc3c(NN=Cc4ccncc4)ncnc32)c1 | inactive |
| CCn1c(-c2nonc2N)nc2cnc(Oc3cccc(NC(=O)c4ccc(OCCN5CCOCC5)cc4)c3)cc21 | inactive |
| CN1CCC(n2cnc(-c3ccc(F)cc3)c2-c2ccnc(N)n2)CC1 | inactive |
| CC(=Nc1ccc(S(N)(=O)=O)cc1)c1c(O)[nH]c2ccccc12 | inactive |
| NC(=O)c1ccc(Oc2nccc(-c3c(-c4ccc(F)cc4)ncn3C3CCNCC3)n2)cc1 | inactive |
| O=C(OC1CNC(C#Cc2cc3ncnc(Nc4ccc5c(ccn5Cc5cc(F)ccc5F)c4)c3s2)C1)N1CCOCC1 (centres undefined) | inactive |
| CCn1c(-c2nonc2N)nc2c(C#CC(C)(C)O)ncc(OC3CCNCC3)c21 | inactive |
| COc1ccc(COc2ccc(Cc3cnc(N)nc3N)cc2OC)cc1 | inactive |
| COc1cc(C)c(NC(=O)CN(C)C)cc1Nc1nc(Nc2cccc(F)c2C(N)=O)c2cc[nH]c2n1 | inactive |
| COc1cc2ncn(-c3cc(OCc4ccccc4C(F)(F)F)c(C(C)=O)s3)c2cc1OC | inactive |
| COc1ccc(CNC(=O)c2ccc(-c3cc(-c4nnc(C)o4)ccc3C)cc2)cc1 | inactive |
| Fc1cccc(COc2ccc(Nc3ncncc3C#Cc3ccccc3)cc2Cl)c1 | inactive |
| COC(=O)Nc1nc2ccc(Oc3cccc(NC(=O)Nc4cc(C(F)(F)F)ccc4F)c3)cc2[nH]1 | inactive |
| CC(=O)Nc1cccc(C#Cc2cncnc2Nc2ccc(OCc3cccc(F)c3)c(Cl)c2)c1 | inactive |
| COC(=O)c1sc(-n2cnc3cc(OC)c(OC)cc32)cc1OCc1ccccc1C(F)(F)F | inactive |
| NC(=O)c1sc(-n2cnc3cc(C(F)(F)F)ccc32)cc1OCc1ccccc1Br | inactive |

| SMILES | Potency |
| --- | --- |
| Cc1cccc(Oc2nccc(-c3c(-c4ccc(F)cc4)ncn3C3CCNCC3)n2)c1C | inactive |
| CCn1c(-c2nonc2N)nc2ccccc21 | inactive |
| COc1cccc(-n2ncc3c(NN=Cc4ccc(S(C)(=O)=O)cc4)ncnc32)c1 | inactive |
| Fc1ccc(Nc2nccc(-c3c(-c4ccc(C(F)(F)F)cc4)nn4ncccc34)n2)cc1F | inactive |
| COc1ccc(Nc2ncc(-c3ccccc3)o2)cc1OC | inactive |
| CC1=C(C(=O)Nc2ccc3[nH]ncc3c2)C(c2ccc(Cl)c(Cl)c2)CC(=O)N1 (centres undefined) | inactive |
| COc1cccc(-n2cnc3c(NN=Cc4ccncc4)ncnc32)c1 | inactive |
| COc1cccc(-n2ncc3c(NN=Cc4cccc(F)c4)ncnc32)c1 | inactive |
| FC(F)(F)c1cccc(-c2nn3ncccc3c2-c2ccnc(Nc3ccc4c(c3)OCCO4)n2)c1 | inactive |
| CN(C)C(=O)OC1CNC(C#Cc2cc3ncnc(Nc4ccc(OCc5cccc(F)c5)c(Cl)c4)c3s2)C1 (centres undefined) | inactive |
| Cn1c(-c2nonc2N)nc2cnccc21 | inactive |
| O=C(OC1CNC(C#Cc2cc3ncnc(Nc4ccc5c(cnn5Cc5ccccc5)c4)c3s2)C1)N1CCOCC1 (centres undefined) | inactive |
| CCc1ccc(Oc2nccc(-c3c(-c4ccc(F)cc4)ncn3C3CCNCC3)n2)cc1 | inactive |
| Fc1ccc(-c2ncn(CCCN3CCOCC3)c2-c2ccncc2)cc1 | inactive |
| COc1ccc(-c2ccncc2)cc1C(N)=O | inactive |
| CC(C)(C)c1ccc(Oc2nccc(-c3c(-c4ccc(F)cc4)ncn3C3CCNCC3)n2)cc1 | inactive |
| COc1ccc(-c2ccc3c(NC(=O)C4CC4)n[nH]c3n2)cc1 | inactive |
| COc1cc2ncn(-c3cc(OC(C)c4ccccc4Cl)c(C(N)=O)s3)c2cc1OC (centres undefined) | inactive |
| CN(C)CCNC(=O)Nc1ccc(N(C)c2ccnc(Nc3ccc(CS(C)(=O)=O)cc3)n2)cc1 | inactive |
